The campaign covered roughly 77,000 compounds. About 4,600 (6%) were called active. Roughly 1% stayed inconclusive and do not appear here. This is one part of a sample in which actives are shown more often than they occur. A number with no mark means an inactive call.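 The calls were made as follows: active = mean inhibition above about 93%, with at least 55% of replicates each passing it (limit read from the data, passing the limit was not always enough); inconclusive = only one of those two conditions holds; inactive = neither condition holds.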
Test: growth inhibition of T. cruzi in host fibroblasts – cell-based, beta-gal Tulahuen parasites, NIH3T3 host, luminescence, primary screen (AID 624255)
Conditions: T. cruzi beta-gal in NIH3T3, GalScreen luminescence, 90 h; at 8.34 µM; stronger effect = higher value

Structure (SMILES) | inhibition
O=C(Nc1ccccc1)N[C@H]1CC[C@H](CCNC(=O)c2ccccc2F)O[C@H]1CO | 22.8%
COCC(=O)N(C)C[C@H]1[C@@H](c2ccc(-c3cccnc3)cc2)[C@H](CO)N1C(C)=O | 84.3%
C[C@@H]1CN([C@H](C)CO)S(=O)(=O)c2ccc(C#CCN(C)C)cc2O[C@H]1CN(C)C(=O)CC1CC1 | 92.5%
CCCNC(=O)N1[C@H](C#N)[C@@H](c2ccc(C3=CCCC3)cc2)[C@H]1CO | -28.9%
CNC(=O)C[C@@H]1CC[C@@H]2[C@H](COc3ccc(NC(=O)Nc4ccccc4)cc3C(=O)N2C)O1 | 7.48%
CCC(=O)N1CC[C@H]2[C@@H]1c1cc(-c3ccc(C#N)cc3)ccc1N(C)[C@H]2CO | 58.1%
CO[C@H](C(=O)N(C)C[C@@H]1OCc2ccccc2-c2c(n(C)c3ccccc23)C(=O)N([C@@H](C)CO)C[C@H]1C)c1ccccc1 | -13.2%
C[C@H](CO)N1C[C@H](C)[C@H](CN(C)CC2CC2)OCCCC[C@H](C)Oc2ccc(NS(=O)(=O)c3cccs3)cc2C1=O | 38%
C[C@H](CO)N1C[C@H](C)[C@@H](CN(C)Cc2ccc(C(=O)O)cc2)OCCCC[C@H](C)Oc2ccc(NC(=O)c3ccccc3)cc2C1=O | 20.3%
COc1ccc(-c2ccc3c(c2)[C@H]2[C@H](CCN2C(=O)C2CCOCC2)[C@H](CO)N3C)cc1 | 1.27%
COc1ccccc1C#Cc1ccc([C@@H]2[C@@H](CO)N(C(=O)C3CC3)[C@H]2C#N)cc1 | 88.6%
C[C@@H]1CCCCO[C@H](CN(C)C(=O)c2ccccc2)[C@@H](C)CN([C@H](C)CO)C(=O)c2cc(NC(=O)Nc3cccc4ccccc34)ccc2O1 | -46.1%
O=C(C1CCC1)N1CCCCN2[C@H](CO)[C@H](c3ccc(-c4cccc(F)c4)cc3)[C@@H]2C1 | 99.7% (active)
Cc1ccc(-c2cnc3c(c2)C(=O)N([C@@H](C)CO)C[C@@H](C)[C@H](CN(C)Cc2ccccc2F)O3)cc1 | 111% (active)
Cc1noc(C)c1NC(=O)Nc1ccc2c(c1)C(=O)N([C@@H](C)CO)C[C@@H](C)[C@H](CN(C)C(=O)Nc1ccc(C(F)(F)F)cc1)OCCCC[C@@H](C)O2 | 27.1%
OC[C@@H]1[C@@H](c2ccc(-c3ccccc3F)cc2)[C@@H]2CN(Cc3cncnc3)CCCCN12 | 74.2%
COc1ccc(-c2ccc3c(c2)[C@@H]2[C@@H](CCN2C(=O)Cc2ccccn2)[C@H](CO)N3C)cc1 | 90.9% (active)
C[C@H]1CN([C@@H](C)CO)C(=O)Cc2cc(NC(=O)Cc3cn(C)c4ccccc34)ccc2O[C@H]1CN(C)Cc1ccccc1 | 83.1%
CCC(=O)N(C)C[C@@H]1Oc2cc(C#CCN(C)C)ccc2S(=O)(=O)N([C@H](C)CO)C[C@H]1C | 101% (active)
O=C(c1cccnc1)N1CC[C@@H]2[C@@H](CO)Nc3ccc(-c4ccccc4)cc3[C@@H]21 | 77.8%
C[C@@H]1CN([C@@H](C)CO)C(=O)c2cc(-c3ccc(C#N)cc3)cnc2O[C@H]1CN(C)C(=O)CN(C)C | 30.7%
COCC(=O)N1CCCCN2[C@H](CO)[C@H](c3ccc(C#Cc4ccc(OC)cc4)cc3)[C@H]2C1 | 72.8%
CO[C@H]1CN(C)C(=O)c2cc(NC(=O)C3CCC3)ccc2OC[C@H](C)N(C)C[C@H]1C | 17%

— PubChem BioAssay AID624255 (Broad Institute, 2012)
